Results: PubChem BioAssay (NCATS)
Records with an inconclusive call do not appear. A call without a number means that no potency is given here. Values without a mark were called inactive. Active and inactive are the calls of the source. The call rests on the fitted dose curve; in most records, active means well fitted inhibition curve with a large enough effect; inconclusive means small, poorly fitted or top-dose-only effect; inactive means flat fitted curve, though single readings scatter.
Potency means the concentration at half of the fitted maximal effect.

Assay: P-glycoprotein substrates identified in KB-8-5-11 adenocarcinoma cell line, qHTS therapeutic library screen (AID 1346987); further: nearly all actives have a fitted effect of over 65% in size
Details: KB-8-5-11 (P-gp overexpressing) viability, CellTiter-Glo, 72 h; series mostly up to 44.5 µM
Summary of the method: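 KB-8-5-11, a colchicine-selected P-gp-overexpressing KB-3-1 subline, was grown without colchicine for the assay. Cells were seeded at 500 cells/well, dosed in concentration-response and incubated 72 h at 37 degree C, 5% CO2. Viability was read by CellTiter-Glo luminescence.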
With COC(=O)c1ccc(N2CCN(C)CC2)c(NC(=O)c2cccc(OC)c2)c1 the Potency was “inactive”. For O=C(NCCO)c1cccc(-c2cc(Nc3ccc(OC(F)(F)F)cc3)ncn2)c1, the Potency was “inactive”. For C=C1CCN([C@H](C)[C@](O)(Cn2cncn2)c2ccc(F)cc2F)CC1, the Potency was “inactive”. With CC(C)c1noc(C2CCN(c3ncnc(Nc4ccc(S(C)(=O)=O)cc4F)c3[N+](=O)[O-])CC2)n1 the Potency was “inactive”. For CCC(C)C(=O)OC1C(C)C2(O)C(C=C(CO)CC3(O)C(=O)C(C)=CC32)C2C(C)(C)C12OC(=O)C(C)C (stereo not given), the Potency was “inactive”. With COc1ccc(C2NC(=S)N3C(c4ccc(OC)c(OC)c4)NC(=S)N23)cc1OC (stereo not given) the Potency was “inactive”. With CO[C@@H]1[C@H](O)CCC2(CO2)[C@H]1[C@@]1(C)O[C@@H]1CC=C(C)C (stereo not given in full) the Potency was “inactive”. For COC[C@H](c1ccc(C(F)(F)F)cc1)N1CCN(C2(C)CCN(C(=O)c3c(C)ncnc3C)CC2)C[C@H]1C, the Potency was “inactive”. In the case of OC1C=C2C3CN(Cc4cc5c(cc43)OCO5)C2CC1O (stereo not given), the Potency is reported as 13 µM (active). In the case of C[C@H](Oc1cc(-n2cnc3ccc(CN4CCN(C)CC4)cc32)sc1C(N)=O)c1ccccc1C(F)(F)F, the Potency is reported as 4.61 µM (active). With O=C(O)c1cc2ccccc2c(Cc2c(O)c(C(=O)O)cc3ccccc23)c1O the Potency was “inactive”. For CN(C)c1ccc(NC(=O)NS(=O)(=O)c2ccc(Cl)cc2)cc1, the Potency was “inactive”. With COc1ccnc(CS(=O)c2nc3cc(OC(F)F)ccc3[nH]2)c1OC (stereo not given) the Potency was “inactive”. In the case of COc1cc(-c2cn(C3CCc4c(F)cccc4N(CC(F)(F)F)C3=O)nn2)ccc1-n1cnc(C)c1 (stereo not given), the Potency is reported as “inactive”. In the case of C=C1CCC2C(C)(C(=O)O)CCCC2(C)C1CCC1=CCOC1=O (stereo not given), the Potency is reported as “inactive”. With C=C(C)C1=C[C@@]2(C)C(=CC1=O)CC[C@@H](O)[C@@H]2C the Potency was “inactive”. For CCn1c2ccccc2c2cc(Nc3ccnc(NCCCN4CCOCC4)n3)ccc21, the Potency was 20.6 µM (active). For CCN(Cc1cc(Nc2nc(C)cn3c(-c4cn[nH]c4)cnc23)sn1)C(C)(C)CO, the Potency was 0.411 µM (active). With CN(C)[C@@H]1CCc2[nH]c3ccc(NC(=O)c4ccc(F)cc4)cc3c2C1 the Potency was “inactive”. With CC1(C)SCCN(S(=O)(=O)c2ccc(Oc3ccncc3)cc2)[C@H]1C(=O)NO the Potency was “inactive”. In the case of C/C=C(/CC[C@@H](C)[C@H]1CC[C@H]2C3=CC[C@H]4[C@H](C)[C@@H](O)CC[C@]4(C)[C@H]3CC[C@]12C)C(C)C, the Potency is reported as “inactive”. In the case of COc1ccc(-c2csc(NC(=O)[C@H]3CCCCN3S(=O)(=O)c3ccc(C)cc3)n2)cc1, the Potency is reported as “inactive”. In the case of C=C1CCC[C@]2(C)CC/C(=C(/CO)C(=O)OC)C[C@@H]12, the Potency is reported as “inactive”. In the case of COC(=O)C1=COC(O[C@@H]2O[C@H](CO[C@@H]3O[C@H](COC(=O)/C=C\c4ccc(O)cc4)[C@@H](O)[C@H](O)[C@H]3O)[C@@H](O)[C@H](O)[C@H]2O)C2C(CO)=CCC12 (stereo not given in full), the Potency is reported as “inactive”. For CN1c2c(nc(N)[nH]c2=O)NC[C@@H]1CNc1ccc(C(=O)N[C@@H](CCC(=O)O)C(=O)O)cc1, the Potency was “inactive”. In the case of NCCCC[C@H](NC(=O)[C@@H]1CCCN1C(=O)[C@@H]1CSSC[C@H](N)C(=O)N[C@@H](Cc2ccc(O)cc2)C(=O)N[C@@H](Cc2ccccc2)C(=O)N[C@@H](CCC(N)=O)C(=O)N[C@@H](CC(N)=O)C(=O)N1)C(=O)NCC(N)=O, the Potency is reported as “inactive”. For COc1cc(C(=O)O)ccc1NC(=O)C1NC(CC(C)(C)C)C(C#N)(c2ccc(Cl)cc2F)C1c1cccc(Cl)c1F (stereo not given), the Potency was “inactive”. For O=C1C(c2[nH]c3ccc(S(=O)(=O)O)cc3c2O)=Nc2ccc(S(=O)(=O)O)cc21, the Potency was “inactive”. For C=C(C)C1CCC2(C(=O)O)CCC3(C)C(CCC4C5(C)C(C=O)C(O)C(C)(C)C5CCC43C)C12 (stereo not given), the Potency was “inactive”. In the case of N#Cc1ccc(COC[C@H]2O[C@@H](n3c(NCc4ccc(Cl)c(Cl)c4)nc4c(N)ncnc43)[C@H](O)[C@@H]2O)cc1, the Potency is reported as “inactive”. In the case of O.O=C([O-])CC([S-])C(=O)[O-].[Au+].[Na+].[Na+] (stereo not given), the Potency is reported as “inactive”. For CCOC(=O)c1cnc2ccc(-c3cncc(NS(=O)(=O)c4ccccc4)c3)cn12, the Potency was 4.11 µM (active). For CC(C)C[C@@H](C(=O)N[C@@H](Cc1ccc(OCc2ccccc2)cc1)C(=O)NC(C)(C)C)N(C)Cc1ccc(C(C)(C)C)cc1, the Potency was “inactive”. With CC(C)(C)[C@H](NC(=O)c1ccc(N)c(Cl)c1)C(=O)N1CCC[C@H]1C(=O)N[C@H](C#N)CC(=O)O the Potency was “inactive”. For CN(C)CCOc1cc(NS(=O)(=O)c2c(Cl)cc(C(F)(F)F)cc2Cl)ccc1Cl, the Potency was “inactive”. In the case of O=C1Cc2c([nH]c3ccc(Br)cc23)-c2ncccc2N1, the Potency is reported as “inactive”. In the case of CC(=O)OC1CC(C)(C(=O)O)CC2C3=CC(=O)C4C5(C)CCC(OC6OC(C(=O)O)C(O)C(O)C6OC6OC(C(=O)O)C(O)C(O)C6O)C(C)(C)C5CCC4(C)C3(C)CCC12C (stereo not given), the activity change, negative = cytotoxicity is reported as 0.92% [at 9.29 µM]. In the case of CC(=O)O[C@@H]1[C@H](O[C@@H]2O[C@@H](CO)[C@H](O)[C@H]2O)[C@@H](O[C@@H]2O[C@@H](C)[C@H](O[C@@H]3OC[C@@H](O)[C@H](O)[C@H]3O)[C@@H](O)[C@H]2O)[C@H](OC(=O)[C@]23CCC(C)(C)C[C@H]2C2=CCC4[C@@]5(C)CC[C@H](O[C@@H]6O[C@H](C(=O)O)[C@@H](O)[C@H](O)[C@H]6O[C@@H]6O[C@H](CO)[C@H](O)[C@H](O)[C@H]6O)[C@@](C)(C=O)C5CC[C@@]4(C)[C@]2(C)C[C@H]3O)O[C@@H]1C (stereo not given in full), the outcome is reported as “inactive [at 9.29 µM]”. In the case of O=S1(=O)CCN(Cc2cc(NCC3CCOCC3)c3[nH]c(-c4ccccc4)cc3c2)CC1, the Potency is reported as “inactive”. With CC1OC(OC2C(O)COC(O[C@@H]3[C@@H](O)[C@@H](O)[C@H](OC4C(OC(=O)[C@]56CCC(C)(C)CC5C5=CCC7[C@@]8(C)C[C@H](O)[C@H](OC9OC(CO)C(O)C(O)C9O)[C@@](C)(CO)C8[C@H](O)C[C@@]7(C)[C@]5(C)CC6)OCC(O)C4O)O[C@H]3C)C2O)C(O)C(O)C1O (stereo not given in full) the activity change, negative = cytotoxicity was -5.97% [at 9.29 µM].
